ClpP mod: qHTS Assay for Activators of ClpP; ATP-dependent Clp protease proteolytic subunit (Bacillus subtilis (strain 168)), P80244; 1.9% of 340,000 active; Potency, µM (top dose mostly 57.5 µM), for inactives: at the top dose activity change, negative = active; purified B. subtilis ClpP, FRET peptide cleavage, 20 min; active = well fitted falling curve with a large enough effect; inconclusive = small, poorly fitted or top-dose-only effect; inactive = no such curve, though single readings can be large or run the other way; also: potency is read from the fitted curve at half-maximal effect; the source files actives as falling curves though it sought activators and does not explain the sign; nearly all actives have a fitted effect of over 65% in size
Target sequence (P80244 whole entry, looked up): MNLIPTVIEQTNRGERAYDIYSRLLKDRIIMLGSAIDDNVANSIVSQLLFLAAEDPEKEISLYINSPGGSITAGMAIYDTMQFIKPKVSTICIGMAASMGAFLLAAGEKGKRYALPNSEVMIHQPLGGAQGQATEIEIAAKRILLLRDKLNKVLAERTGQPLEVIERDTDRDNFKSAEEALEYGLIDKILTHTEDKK
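Buffer: 100 mM Tris/HCl pH8, 100 mM KCl, 0.05% low protease BSA, 2.5% glycerol, 0.01% Tween-20. ClpP 10 microg/mL final; 20 min RT; delta FRET normalized to ADEP and DMSO controls.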
IL-1B inflam inh: qHTS for Inhibitors of Inflammasome Signaling: IL-1-beta AlphaLISA Primary Screen | THP-1 LPS/ATP IL-1B secretion, AlphaLISA, 16 h; stronger effect = lower value | activity change, % at 57.5 µM | 4.7% of 360,000 active | AID 743279, 2014; in the data active = activity change below about -50%; inconclusive = mostly about -30% to -49%; also: % is scaled to controls: 0 for no effect and ±100 for the full control effect
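THP-1 cells pretreated 1 hr with compounds (up to 57.5 uM final), then stimulated with LPS (250 ng/mL final) plus ATP (1.25 mM final); secreted IL-1B measured by AlphaLISA after 16 hr, decreased signal indicating inhibition.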
DRD3 antagonist: qHTS of D3 Dopamine Receptor Antagonist: qHTS | D3R cells, DiscoveRx beta-arrestin luminescence, antagonist mode; stronger effect = lower value | max response, negative = inhibition, % | 2.5% of 360,000 active | AID 652054, 2013; in the data active = max response below about -50%; inconclusive = no clear call, values can overlap the other calls; also: % is scaled to controls: 0 for no effect and ±100 for the full control effect
Target sequence (P35462 whole entry, looked up): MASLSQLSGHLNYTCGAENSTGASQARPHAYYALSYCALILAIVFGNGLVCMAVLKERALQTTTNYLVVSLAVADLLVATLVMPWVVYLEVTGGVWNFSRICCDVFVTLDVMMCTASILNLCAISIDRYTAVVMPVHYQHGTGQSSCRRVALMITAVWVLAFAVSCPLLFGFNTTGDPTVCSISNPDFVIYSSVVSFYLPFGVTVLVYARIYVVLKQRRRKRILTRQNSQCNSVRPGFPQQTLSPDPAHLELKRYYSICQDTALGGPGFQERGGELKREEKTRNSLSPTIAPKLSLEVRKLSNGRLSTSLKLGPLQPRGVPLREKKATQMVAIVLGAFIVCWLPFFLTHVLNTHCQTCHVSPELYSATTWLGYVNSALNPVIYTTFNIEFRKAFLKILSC
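Cells expressing the human receptor were seeded at 1500 cells/well, incubated overnight at 37 degrees C in 5% CO2, then exposed to library compounds with dopamine controls for 90 minutes at 37 degrees C before luminescent detection.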
TDP1 cell noCPT: qHTS for Inhibitors of human tyrosyl-DNA phosphodiesterase 1 (TDP1): qHTS in cells in absence of CPT; DT40 Tdp1-/- hTDP1 cells, no CPT, ATP luminescence, 48 h; Potency, µM (series often up to 46.2 µM), for the others: at the highest dose activity change, negative = growth inhibition, most hits filed as inhibitors; 15% of 420,000 active; also: potency is read from the fitted curve at half-maximal effect; % is scaled to controls: 0 for no effect and ±100 for the full control effect; nearly all actives have a fitted effect of over 55% in size
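Growth of hTDP1-complemented DT40 Tdp1-knockout cells is measured by ATP luminescence after at least 48 hr compound exposure at 37 °C, with DMSO substituting for the 20 nM CPT used in the parallel screen.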
DRD3 agonist: qHTS of D3 Dopamine Receptor Agonist: qHTS; D(3) dopamine receptor (Homo sapiens), P35462; D3R DiscoveRx beta-arrestin cells, luminescence, 90 min; max activation, %; 0.58% of 410,000 active; in the data active = max activation above about 30%; also: 0% is about no effect
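Cells at 1500/well, incubated overnight, then treated with pinned compounds (dopamine as control) for 90 min at 37 degrees C. DiscoveRx reagent added for 30 - 60 minutes at room temperature; luminescence read.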
TDP1 cell CPT: qHTS for Inhibitors of human tyrosyl-DNA phosphodiesterase 1 (TDP1): qHTS in cells in presence of CPT. chicken DT40 Tdp1-/-;hTDP1 cells + 20 nM CPT, ATP luminescence, 48 h. Potency, µM (highest dose often 46.2 µM), without a hit: at the highest dose activity change, negative = growth inhibition, most hits filed as inhibitors. 12% of 420,000 active. AID 686979, 2013; also: potency is read from the fitted curve at half-maximal effect; % is scaled to controls: 0 for no effect and ±100 for the full control effect; nearly all actives have a fitted effect of over 55% in size
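Chicken DT40 Tdp1-/- cells stably complemented with human TDP1 were seeded at 400 cells/well in medium containing 20 nM camptothecin, exposed to pin-transferred compounds, and grown at 37 °C for at least 48 hr. Viability was read as ATP luminescence.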
Active calls of the source: *; i = inactive; ? = inconclusive; · = not tested or not shown. Compounds with a hit are over-represented: about 21% of the library has one in this group of screens. Unless noted, calls follow the shape of the dose curve; as a rule, active = well fitted inhibition curve with a large enough effect; inconclusive = small, poorly fitted or top-dose-only effect; inactive = flat fitted curve, though single readings scatter.

SMILES	ClpP mod	IL-1B inflam inh	DRD3 antagonist	TDP1 cell noCPT	DRD3 agonist	TDP1 cell CPT
OCC1CCN(Cc2cn(Cc3ccccc3)nc2-c2cc3ccccc3o2)CC1	0%	-56*	-29	?	-37	?
Cc1ccc(C2Cc3cc(O)c(O)cc3CN2)cc1 (centres undefined)	·	13	-15	16µM*	24	15µM*
Cc1cccc(S(=O)(=O)c2c(N)n(/N=C/c3ccccc3)c3nc4ccccc4nc23)c1	?	-29	7	?	0	-23%
Cc1ccc(C(=O)c2coc3ccc(O)c(Cl)c23)cc1	-1%	0	5	?	-6	-28%
CCCCn1c(N)c(N(CC(C)C)C(=O)CCNC(=O)c2ccc(Cl)cc2)c(=O)[nH]c1=O	-1%	0	18	5%	1	3%
O=C(COC(=O)c1ccccc1C(=O)c1ccccc1)NCCc1ccc(Cl)cc1Cl	-5%	-85*	0	21µM*	10	?
CC(=O)Nc1cccc(-c2ccnc3c2CC(C(=O)Nc2ccc4c(c2)OCO4)O3)c1 (centres undefined)	-5%	17	-55*	4.6µM*	-15	2.9µM*
C=CC[C@]12C[C@@H](OC)C(=O)C=C1O[C@@H](c1ccc(OC)c(OC)c1)[C@H]2C	-1%	3	22	?	8	18µM*
O=C(Nc1cccc(Cl)c1)c1ccc(F)c(S(=O)(=O)N2CCN(c3ccccn3)CC2)c1	-16%	-4	23	18µM*	6	23µM*
Cc1cc(C(=O)COc2ccc(C#N)cc2)c(C)n1-c1ccc2c(c1)OCO2	1%	-9	11	9.2µM*	2	9.2µM*
CN(C)CCOc1ccc(C(C)(C)c2ccccc2)cc1	-1%	4	0	?	5	?
CC(NCc1ccc(OCc2ccc(Cl)cc2)cc1)C(O)c1ccccc1 (centres undefined)	·	-103*	0	?	-4	15µM*
CCCCCCCCCCCCC(C(=O)O)C(C)C(=O)O (centres undefined)	·	·	·	-20%	·	-22%
N#Cc1ccc(-c2cccs2)nc1SCc1c(F)cccc1Cl	4%	·	·	0.65µM*	-13	0.82µM*
COc1cc(OC)cc(C(=O)N[C@H](C(=O)Nc2nc(-c3ccc(F)c(F)c3)cs2)C(C)C)c1	·	22	1	?	6	?
CC1(NC(=O)Cc2csc(-c3cccc(Cl)c3)n2)CCS(=O)(=O)C1 (centres undefined)	-5%	1	3	?	2	-24%
CCOc1ccc(NC(=O)Cc2c(O)c3ccccc3[nH]c2=O)cc1	-16%	15	-63*	-16%	-13	-3%
CN(CC(=O)Nc1ccccc1Cl)C(=O)COC(=O)C1CC1	-21%	8	-12	8%	7	11%
O=C(Nc1ccc(Cl)cc1)Nc1nc(-c2ccccc2O)cs1	-1%	-69*	63	4.6µM*	-2	5.2µM*
COc1cccc(NC(=O)c2oc3ccccc3c2NC(=O)Cc2cccc(C)c2)c1	4%	·	·	18µM*	-8	23µM*
CC1CCN(c2nn3c(=O)c(C(=O)NCc4ccc(Cl)cc4)cnc3s2)CC1	-14%	·	·	4%	-13	-6%
COc1ccc(-c2cc(=O)oc3cc(OCC(=O)N4CCOCC4)ccc23)cc1	·	-9	-1	-1%	1	8%
Cc1cc(N2CCOCC2)ccc1/C=C1\SC(=O)N(C(C)C)C1=O	0%	-28	55	?	-3	?
CC1(C(=O)Nc2ccc(Cl)cc2)Cc2c(-c3cccc(C(F)(F)F)c3)ccnc2O1 (centres undefined)	-9%	-4	-28	23µM*	-1	?
CCN1C(=O)N[C@@H](c2cccc(C(F)(F)F)c2)C(C(=O)OC)=C1C	-1%	6	2	?	0	16µM*
SMILES	ClpP mod	IL-1B inflam inh	DRD3 antagonist	TDP1 cell noCPT	DRD3 agonist	TDP1 cell CPT
CCc1ccc(N2C=C(C(=O)OC)C(c3ccccc3F)C(C#N)=C2N)cc1 (centres undefined)	-13%	-21	3	23µM*	-1	?
O=C(CN1CCOCC1)Nc1ccc([N+](=O)[O-])cc1	-3%	19	-5	2%	-3	-6%
CCc1ccc(S(=O)(=O)c2cn(C)c3cc(N4CCOCC4)c(F)cc3c2=O)cc1	?	·	·	-29%	0	-29%
O=c1cnc2cnc(Nc3ccccc3)nc2n1C1CC1	·	·	·	?	·	-34%
COCCn1c(SCC(=O)/C=C2\N(C)c3ccccc3C2(C)C)nnc1-c1ccncc1	-9%	?	3	23µM*	12	23µM*
CC1(C)CC(=O)c2cc(C(=O)NCc3ccco3)c(=O)n(-c3ccccc3)c2C1	28µM*	-10	15	-25%	-9	-11%
Cc1cc(C)c(C(=O)N(CCN(C)C)CC2CCCN(Cc3ccccc3F)C2)o1 (centres undefined)	-3%	?	-25	?	-9	-25%
COC(=O)C1=CN(c2ccc(C(C)(C)C)cc2)C(N)=C(C#N)C1c1ccccc1F (centres undefined)	186%	20	1	21µM*	3	?
Cc1c(C2CC(=O)N(c3ccccc3)C2=O)[nH]n(-c2ccccc2)c1=O (centres undefined)	0%	7	7	?	1	16µM*
Cc1cc(O)cc2c1O[C@](C)(CCC[C@H](C)CCC[C@H](C)CCCC(C)C)CC2	·	·	·	-18%	1	-9%
CC(C)CN(CC(C)C)c1nc(-c2ccc(Cl)cc2)nc2ccccc12	?	·	·	·	5	·
Cc1ccc(CNC(=O)CCCCn2c(=O)c3ccccc3n(Cc3ccc(C)cc3)c2=O)cc1	0%	·	·	-17%	0	-21%

Source: PubChem (National Center for Advancing Translational Sciences (NCATS))
